From PubChem BioAssay (NCI)
Several values for one entry are separate records, joined by “and”; a condition that tells them apart may be missing. Equal entries are not always repeated. The panel holds about 83,000 compounds, 20% with a hit somewhere; the sample as a whole holds those more often.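 Negative percent growth values reflect cell death: -40 means 40% of the cells present at the start died, and -100 means all died.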 Activity calls are given as the source filed them. The calls were made as follows: active = growth percent below 10; inactive = the rest.

These molecules were tested on MDA-MB-468 breast (assay: NCI-60 one-dose screen, 48 h (100 = growth as untreated, 0 = no growth, -100 = all killed)). Conditions: 10 µM unless noted.

For C=CC(=O)N[C@H](/C=C/C(=O)OCC)Cc1ccc(-c2cc(Cl)cc(Cl)c2)cc1, which growth is on record?
Its growth is 88% (inactive).

For Cc1cc(SCc2ccccc2)nc(N)n1, which growth is on record?
Its growth is 110% (inactive).

Which growth does the source give for COc1ccc(-n2nnc(C(=O)O)c2-c2cc(OC)c(OC)c(OC)c2)cc1 here?
Its growth is 102% (inactive).

With COc1ccc(C(O)c2ccccc2)cc1 (stereo not given) as the molecule, how does the growth read?
Its growth is 3.29% (active).

Which growth does the source give for Oc1[nH]c2ccc(Cl)cc2c1/C=c1/ccc2c(c1)N=C(c1ccc(F)cc1)N=2 here?
Its growth is 9.65% (active).

With CC(C)Sc1nc(-c2ccccc2)c(C#N)c(N2CCOCC2)n1 as the molecule, how does the growth read?
Its growth is 80.9% (inactive).

How did the growth turn out when CCOC(=O)C1=C(Nc2ccc(Br)cc2)C(=O)N(CC)C1 was run?
The growth was 101% (inactive).

Which growth does the source give for COc1cc(CNS(=O)(=O)c2ccc(C)cc2)ccc1OCc1cn(-c2ccccc2)nn1 here?
Its growth is 70.7% (inactive).

Which growth does the source give for O=C(CNc1nc(-c2cccc([N+](=O)[O-])c2)cs1)Nc1cccc([N+](=O)[O-])c1 here?
The growth was 14.3% (inactive).

For O=C(C(=O)N1CCCC1)c1cn(CCCn2cc(C(=O)C(=O)N3CCCC3)c3cc(Br)ccc32)c2ccc(Br)cc12, which growth is on record?
Its growth is 70.4% (inactive).

COc1ccccc1/C=C/C1=C(C)CCC(c2ccccc2OC)C1C (stereo not given) was tested. Which growth did it give?
Its growth is 29.7% (inactive).

With Cc1ncn(-c2ccc(/C=N/Nc3ccnc4cc(Cl)ccc34)cc2)c1C as the molecule, how does the growth read?
The growth was -21.4% (active).

With COc1cc2cc(Oc3ccc(NC(=O)Nc4cccc(C(F)(F)F)c4)cc3)c(C)nc2cc1OCCN1CCCCC1 as the molecule, how does the growth read?
Its growth is -68.7% (active).

For Cc1cc(=O)[nH]c(N/N=C/c2cc(Br)ccc2O)n1, which growth is on record?
The growth was 3.37% (active).

O=C1CCc2c(sc3[nH]c(=S)n(Cc4ccc(Cl)cc4)c(=O)c23)C1 was tested. Which growth did it give?
The growth was -18.7% (active).

Which growth does the source give for Nc1ccc(-c2cc3c(NCc4ccccc4)ncnc3s2)cc1 here?
The growth was 4.36% (active).

How did the growth turn out when CC(C)C[C@H](NC(=O)Cn1ccc2ccccc2c1=O)B(O)O was run?
The growth was 0.399% (active).

With Cc1nn(-c2ccc(Cl)cc2)c(C)c1N=Nc1ccc2oc(=O)ccc2c1 as the molecule, how does the growth read?
Its growth is 98.5% (inactive).

How did the growth turn out when COc1ccc(-c2cn[nH]c2-c2cc(OC)c3c(c2)OCO3)cc1 was run?
The growth was 36.1% (inactive).

Which growth does the source give for CCCCn1c(-c2ccc(F)cc2)nc2cc(OC)c(OC)cc2c1=O here?
The growth was 115% (inactive).

O=P(OCCCl)(OCCCl)C(O)c1ccccc1Cl (stereo not given) was tested. Which growth did it give?
Its growth is 109% (inactive).

Cc1cc2c(cc1C)NC1=C(N2)OC(c2c3ccccc3cc3ccccc23)C1=O (stereo not given) was tested. Which growth did it give?
Its growth is -18.6% (active).

O=C(CN1C(=O)S/C(=C\c2ccccc2)C1=O)Nc1ccc(C(=O)/C=C/c2cc3ccccc3nc2Cl)cc1 was tested. Which growth did it give?
The growth was 63.1% (inactive).

How did the growth turn out when CCCC(=O)NC(c1cccc(N(C)C)c1)c1cc(C)c2cccnc2c1O (stereo not given) was run?
The growth was 24.8% (inactive).

With O=C(/C(Br)=C/c1ccccc1)c1ccccc1 as the molecule, how does the growth read?
Its growth is -31.9% (active).

For O=C(Cc1ccc(/C=C/C(=O)c2ncc[nH]2)cc1)Nc1cc(F)c(F)c(F)c1, which growth is on record?
The growth was 8.95% (active).

With CCN(Cc1ccccc1)c1ccc(SC#N)cc1 as the molecule, how does the growth read?
The growth was 72.3% (inactive).

How did the growth turn out when COc1cccc(-c2nc3sccn3c2-c2ccnc(NCCCNS(=O)(=O)c3ccccc3)n2)c1 was run?
The growth was 52% (inactive).

For CCN(CC)CCOc1ccc2c(c1)C(=O)c1cc(OCCN(CC)CC)ccc1-2, which growth is on record?
Its growth is 14.9% (inactive) and -13.8% (active).

For Nc1cc(N)c2cccnc2c1O, which growth is on record?
The growth was 48.2% (inactive).

With N#CCCCCCn1c2ccccc2c2c3c(c4c5ccccc5n(CCCCCC#N)c4c21)C(=O)N(O)C3=O as the molecule, how does the growth read?
The growth was 87.8% (inactive).

How did the growth turn out when CCc1ccccc1-n1c(-c2ccc(Cl)cc2)cc(-c2ccc(Cl)cc2)c(C#N)c1=O was run?
The growth was 87.6% (inactive).

For Cc1ccc(Cc2ccc(C)cc2)cc1, which growth is on record?
The growth was 96.8% (inactive).

How did the growth turn out when Cc1sc2nc3[nH]/c(=C\c4ccc(Cl)cc4)c(=O)n3c(=O)c2c1C was run?
The growth was 101% (inactive).

With CC(C)(C)c1ccc(NS(=O)(=O)c2ccc3nc(NC(=O)c4cnccn4)[nH]c3c2)cc1 as the molecule, how does the growth read?
Its growth is -18.6% (active).

With CCOC(=O)c1c(NC(=O)c2ccccc2)sc2c3c(ccc12)OCN(C)C3 as the molecule, how does the growth read?
The growth was -73.7% (active).

For Clc1ccc(/C=C/c2ccccn2)c(Cl)c1, which growth is on record?
The growth was 29.3% (inactive).

COC(=O)[C@@H]1[C@H](O)[C@H](C)[C@H](O)[C@H](C)/C=C\C=C(C)C(=O)Nc2c(C)c(OC(C)=O)c3c(c2O)C(=O)C(C)=C2OCOC(=C23)C(C)=C[C@@](C)(O)[C@H](O)[C@@H](C)[C@H]1OC(C)=O was tested. Which growth did it give?
The growth was 110% (inactive).

For COc1ccc2sc3cccc(NCCN(C)C)c3c(=O)c2c1, which growth is on record?
Its growth is 52.3% (inactive) and -82% (active).

With Nc1n[nH]c2ccc([C@@H]3Nc4ccc5[nH]ncc5c4[C@H]4C5C=CC(C5)[C@@H]34)cc12 (stereo not given in full) as the molecule, how does the growth read?
Its growth is -12.2% (active).
